Hits are enriched below; roughly 15% of the tested compounds scored in any of these assays.
HCV inh: HCV inhibition | Huh7.5.1 HCVcc-Cre infection, luciferase reporter, 44 h | Potency, µM (highest dose often 41.8 µM), inactives show at the top dose activity change, negative = inhibition, usual class: inhibitors | AID 651820 | hit rate 3.4% among 340,000; further: potency means the concentration at half of the fitted maximal effect; on the % scale 0 is the no-effect control and ±100 the full control effect
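Cells seeded at 1,000/well and cultured 4 h, then compounds added followed by HCVcc-Cre virus (~0.5 moi). After 44 h further culture, luciferase substrate was added, plates held 15 min at room temperature, and luminescence read for 15 sec.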
Sm TGR inh: blocks Schistosoma mansoni thioredoxin glutathione reductase | Q962Y6 | purified TGR, DTNB reduction, TNB absorbance 405 nm | Potency, µM (titrated, usually from 114 µM), for the others: at the highest dose activity change, negative = inhibition, actives largely listed as inhibitors | hit rate 3% among 360,000; further: potency means the concentration at half of the fitted maximal effect; on the % scale 0 is the no-effect control and ±100 the full control effect; nearly all actives have a fitted effect of over 60% in size
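TGR 20 nM + NADPH 100 uM (dispensed conc.), cpd preinc 15 min RT; start with NADPH (500 uM addition) then DTNB (15 mM addition). Kinetic TNB absorbance, 405 nm filter. Four-parameter Hill fit across titration.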
HCMV antiviral: inhibitors of human cytomegalovirus; HFF cells, HCMV-luciferase reporter, 72 h; hits give low values; activity change, negative = inhibition, % at 57.5 µM; hit rate 4.5% among 410,000; AID 1259415; in the data active means activity change below about -60%; inconclusive means no clear call, values can overlap the other calls; inactive means above about -39%; further: on the % scale 0 is the no-effect control and ±100 the full control effect
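HFF cells seeded 16 h at 37C, treated with compounds, infected with luciferase-reporter HCMV at MOI 1 PFU/cell; luciferase read at 72 h post infection, normalized to buffer-only and Salinomycin controls.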
SARS PLpro yeast: inhibitors of SARS-CoV papain-like protease in yeast; S. cerevisiae expressing SARS-CoV PLpro, growth rescue; Potency, µM (doses to about 32.9 µM), without a hit: top-dose activity, positive = growth rescue, actives largely listed as activators; hit rate 0.19% among 330,000; calls by dose curve; further: potency means the concentration at half of the fitted maximal effect; 0% is about no effect; nearly all actives have a fitted effect of over 55% in size
Pf growth 48h: inhibits P. falciparum growth in the first generation, 48 h. Potency, µM (titrated, usually from 28.7 µM), inactives show at the top dose activity change, negative = inhibition, usual class: inhibitors. P. falciparum luciferase growth in erythrocytes, 48 h. hit rate 5.9% among 310,000. AID 504832; further: potency means the concentration at half of the fitted maximal effect; on the % scale 0 is the no-effect control and ±100 the full control effect
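Cell-based growth assay: transgenic P. falciparum expressing firefly luciferase, cultured in red cells within RPMI 1640 containing 0.5% w/v Albumax, 24 mM bicarbonate and gentamycin. A drop in luciferase activity indicates inhibition.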
Pf growth 96h: inhibits malaria parasite growth, 96 h; AID 504834; P. falciparum luciferase reporter growth, 96 h; hit rate 6.9% among 320,000; Potency, µM (highest dose often 28.7 µM), inactives show top-dose activity change, negative = inhibition, actives largely listed as inhibitors; further: potency means the concentration at half of the fitted maximal effect; on the % scale 0 is the no-effect control and ±100 the full control effect
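Luminescence readout: decreased luciferase signal marks inhibited growth of reporter-expressing P. falciparum in infected red cells (2% hematocrit, 0.05% parasitemia final), exposed to compound two generations (96 h, 37 C, 5% CO2).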
Starred values were filed as active, the others as inactive. Unless noted, the call rests on the fitted dose curve; in most records, active means well fitted curve in the direction sought with a large enough effect; inconclusive means small, poorly fitted or top-dose-only effect, or another doubt; inactive means no such curve, though single readings can be large; an effect the other way counts as inactive or inconclusive.

`O=c1c(C(c2ccc(O)cc2)c2c(O)nc3n(c2=O)CCCS3)c(O)nc2n1CCCS2` gave HCV inh 22%, Sm TGR inh 56µM*, HCMV antiviral 2, SARS PLpro yeast -17%, Pf growth 48h 2.9µM* and Pf growth 96h inconclusive.
For Cc1ccc(N2C(=O)C3CC(c4ccccc4)=C4C5C=CC(C6C(=O)N(c7ccc(C)cc7C)C(=O)C56)C4C3C2=O)c(C)c1 (configuration not stated) the results were HCV inh inconclusive, Sm TGR inh -14%, SARS PLpro yeast 3% and Pf growth 48h 2.1µM*.
`COc1ccc(-c2cc(OC(=O)c3ccc(F)cc3)c3c(C)oc(C)c3c(=O)c2)cc1` gave Sm TGR inh 35µM*, SARS PLpro yeast -7%, Pf growth 48h inconclusive and Pf growth 96h 10µM*.
`Cc1c(-c2ccc(Br)cc2)nc2ccccn12` gave HCV inh -21%, Sm TGR inh -2%, HCMV antiviral 119, SARS PLpro yeast -45%, Pf growth 48h 209% and Pf growth 96h 164%.
`CCC1(C(=O)c2ccccc2)C(c2ccc([N+](=O)[O-])cc2)C1(C(=O)OC)C(=O)OC` (configuration not stated) gave HCV inh inconclusive, Sm TGR inh -1%, HCMV antiviral -34, SARS PLpro yeast -43%, Pf growth 48h 13µM* and Pf growth 96h 18%.
`N/C(=N\OC(=O)c1ccccc1)c1ccccn1` gave HCV inh 14%, Sm TGR inh 2%, HCMV antiviral 0, SARS PLpro yeast -6%, Pf growth 48h -35% and Pf growth 96h inconclusive.
Screening CC(C)NCC(O)(c1ccc(Cl)cc1)c1ccc(Cl)cc1 returned HCV inh -29%, Sm TGR inh -2%, HCMV antiviral inconclusive, SARS PLpro yeast 1%, Pf growth 48h 12µM* and Pf growth 96h 1.5µM*.
Screening COc1ccc2c(c1)Cc1sc(NC(=O)c3ccc(Cl)cc3)nc1-2 returned Sm TGR inh -25% and HCMV antiviral -63*.
`Cc1cc(C)c(OCC(O)CN2CCN(C(=O)c3ccccc3)CC2)c(C)c1` (configuration not stated) gave HCV inh -11%, Sm TGR inh 5%, HCMV antiviral 11, SARS PLpro yeast 3%, Pf growth 48h inconclusive and Pf growth 96h 6.6µM*.
CCc1ccc(NC(=O)c2noc3c2CCCCC3)cc1 was read as HCV inh 10%, Sm TGR inh -7%, HCMV antiviral 163, SARS PLpro yeast 1%, Pf growth 48h 135% and Pf growth 96h 3.7µM*.
Screening COC(=O)CSc1[nH]c2cc(C)ccc2c1[N+](=O)[O-] returned HCV inh 15%, Sm TGR inh -35%, HCMV antiviral 3, SARS PLpro yeast 1%, Pf growth 48h 4% and Pf growth 96h 65%.
O=C(CN(Cc1ccccc1Cl)C(=O)c1ccc(CN2CCOCC2)o1)NCC1CCCO1 (configuration not stated) was read as HCV inh 13%, Sm TGR inh -14%, HCMV antiviral 24, SARS PLpro yeast 0%, Pf growth 48h -3% and Pf growth 96h inconclusive.
CCc1cccc(NC(=O)CCn2c(=O)c3cccn3c3cccnc32)c1 was read as Sm TGR inh 1% and HCMV antiviral inconclusive.
COc1cc2cc(-c3ccc(OC)c(OC)c3C)nc(N)c2cc1OC was read as HCV inh 18µM* and HCMV antiviral -92*.
For COc1ccc(C(C(=O)NC2CCCC2)N(Cc2ccccc2)C(=O)c2snc(C(N)=O)c2N)cc1OC (configuration not stated) the results were HCV inh 2%, Sm TGR inh -12%, HCMV antiviral 42, SARS PLpro yeast 3%, Pf growth 48h 0% and Pf growth 96h inconclusive.
Screening COc1ccc(CCN2C(=O)c3[nH]nc(-c4ccccc4O)c3C2c2cccc(Cl)c2)cc1 (configuration not stated) returned HCV inh inconclusive, Sm TGR inh 19%, HCMV antiviral inconclusive, SARS PLpro yeast 1%, Pf growth 48h 3.3µM* and Pf growth 96h 1.9µM*.
Screening COc1cccc(-n2nc(-c3ccnn3-c3cccc(Cl)c3)c(=O)n(C)c2=O)c1 returned HCV inh inconclusive, Sm TGR inh 0%, HCMV antiviral -13, SARS PLpro yeast 3%, Pf growth 48h inconclusive and Pf growth 96h inconclusive.
Screening CC1=CC2=NC(=O)/C(=C\c3cc(C)n(-c4ccc(F)cc4)c3C)C(=N)N2O1 returned HCV inh inconclusive, Sm TGR inh -2%, HCMV antiviral -36, SARS PLpro yeast -11%, Pf growth 48h 4.7µM* and Pf growth 96h inconclusive.
Screening CN(C1CCCCC1)S(=O)(=O)c1ccccc1 returned HCV inh 8%, Sm TGR inh 2%, HCMV antiviral -12, SARS PLpro yeast 2% and Pf growth 48h 18%.
For O=C(Nc1ccccn1)c1ccc(Cl)c(S(=O)(=O)N2CCc3ccccc32)c1 the results were HCV inh inconclusive, Sm TGR inh -13%, HCMV antiviral -93*, Pf growth 48h inconclusive and Pf growth 96h inconclusive.
O=C(O)CN1C(=O)/C(=C\c2cc(Br)ccc2OCc2ccc(Cl)cc2)SC1=S was read as HCV inh 3%, Sm TGR inh -28%, HCMV antiviral -29, SARS PLpro yeast 1%, Pf growth 48h 19% and Pf growth 96h 10µM*.
`Cc1ccc2occ(/C=N/NC(=O)c3ccccc3O)c(=O)c2c1` gave HCV inh inconclusive, Sm TGR inh 6%, HCMV antiviral -83*, SARS PLpro yeast -1%, Pf growth 48h 11% and Pf growth 96h 38%.
`O=C(Nc1c2c(nn1-c1cccc(Cl)c1)CS(=O)(=O)C2)c1ccco1` gave HCV inh 4%, Sm TGR inh 45µM*, HCMV antiviral -18, SARS PLpro yeast 6%, Pf growth 48h -4% and Pf growth 96h inconclusive.
`CCOC(=O)N/N=C\c1ccc(OC/C=C/c2ccccc2)cc1` gave HCV inh 3%, Sm TGR inh 2%, HCMV antiviral 2, SARS PLpro yeast 9%, Pf growth 48h inconclusive and Pf growth 96h inconclusive.
Screening Clc1ccccc1OCCSc1nnc(-c2cccs2)o1 returned Sm TGR inh -13% and HCMV antiviral -7.
COc1cc(OC)cc(Oc2ccc(S(=O)(=O)N3CCCCC3)cc2[N+](=O)[O-])c1 was read as HCV inh inconclusive, Sm TGR inh -26%, HCMV antiviral 19, SARS PLpro yeast 0%, Pf growth 48h 8.3µM* and Pf growth 96h inconclusive.
For CC(C)CC(NC(=O)C1CCC(C)CC1)C(=O)NCc1ccco1 (configuration not stated) the results were HCV inh 5%, Sm TGR inh -10%, HCMV antiviral -21, SARS PLpro yeast -1%, Pf growth 48h -5% and Pf growth 96h -7%.

From PubChem
